Test results as given in PubChem BioAssay AID1159580 (chemical genetic matrix, 2015).
“And” between values parts separate entries of the source, which are not always exact repeats. Identical values can stand only once. Out of some 5,500 compounds screened, about 2,000 (36%) were called active. About 18% were inconclusive and are not listed. Rule as the data show it: active = normalized growth mostly below about 0.91 (no sharp cut-off); inconclusive = no clear call, values can overlap the other calls; inactive = mostly above about 0.92. This is one part of the list.

Experiment: chemical genetic growth profiling, strain panel (AID 1159580);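 also: tested at 20 µM; growth read once vehicle control cultures reached saturation at 30 °C; 1 = growth at the plate median or of vehicle wells; lower values mean less growth of the strain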
Details: S. cerevisiae deletion strains, growth OD

Measured: normalized growth

CC(C(=O)O)c1ccc(C(=O)c2cccs2)cc1 (configuration not stated)
inactive: locus YAL021C, strain ccr4, active compounds read low 1.02 | locus YAL026C, strain drs2, active compounds read low 1.01 | locus YAL030W, strain snc1, active compounds read low 1 | locus YBL061C, strain skt5, active compounds read low 1 | locus YBR009C, strain hhf1, active compounds read low 1.01 | locus YBR021W, strain FUR4, active compounds read low 0.987 | locus YBR023C, strain chs3, active compounds read low 0.995 | locus YBR171W, strain sec66, active compounds read low 0.985 | locus YBR229C, strain ROT2, active compounds read low 1.01 | locus YBR231C, strain swc5, active compounds read low 1 | locus YBR279W, strain paf1, active compounds read low 0.996 | locus YCL011C, strain gbp2, active compounds read low 1.01 | locus YCL016C, strain dcc1, active compounds read low 0.998 | locus YCL029C, strain bik1, active compounds read low 1.01 | locus YCL061C, strain MRC1, active compounds read low 1.01 | locus YCL069W, strain vba3, active compounds read low 0.997 | locus YCR088W, strain abp1, active compounds read low 0.996 | locus YDL005C, strain med2, active compounds read low 0.995 | locus YDL035C, strain GPR1, active compounds read low 1.01 | locus YDL040C, strain nat1, active compounds read low 0.998 | locus YDL074C, strain BRE1, active compounds read low 1 | locus YDL101C, strain DUN1, active compounds read low 1.01 | locus YDL134C, strain PPH21, active compounds read low 1 | locus YDL185W, strain tfp1, active compounds read low 0.999 | locus YDL192W, strain arf1, active compounds read low 1.01 | locus YDR001C, strain nth1, active compounds read low 0.993 | locus YDR069C, strain doa4, active compounds read low 0.994 | locus YDR101C, strain arx1, active compounds read low 1 | locus YDR137W, strain rgp1, active compounds read low 0.963 | locus YDR159W, strain sac3, active compounds read low 0.991 | locus YDR162C, strain NBP2, active compounds read low 1.01 | locus YDR195W, strain ref2 0.976 | locus YDR297W, strain sur2, active compounds read low 0.999 | locus YDR318W, strain mcm21, active compounds read low 1.02 | locus YDR334W, strain swr1, active compounds read low 0.989 | locus YDR335W, strain msn5, active compounds read low 1.01 | locus YDR388W, active compounds read low 1.02 | locus YDR392W, strain spt3, active compounds read low 1.03 | locus YDR502C, strain sam2, active compounds read low 1.03 | locus YEL003W, strain gim4, active compounds read low 0.987 | locus YEL037C, strain rad23, active compounds read low 1 | locus YEL061C, strain CIN8 (second series), active compounds read low 1 | locus YEL061C, strain CIN8, active compounds read low 1 | locus YER015W, strain faa2, active compounds read low 0.989 | locus YER016W, strain bim1, active compounds read low 1.02 | locus YER110C, active compounds read low 1.02 | locus YER111C, strain swi4, active compounds read low 0.985 | locus YER155C, strain BEM2 (second series), active compounds read low 1 | locus YER155C, strain BEM2, active compounds read low 0.992 | locus YER167W, strain BCK2, active compounds read low 1 | locus YFR010W, strain ubp6, active compounds read low 0.991 | locus YGL078C, strain dbp3, active compounds read low 1.01 | locus YGL086W, strain mad1, active compounds read low 1 | locus YGL167C, strain pmr1, active compounds read low 0.994 | locus YGL173C, strain kem1, active compounds read low 0.993 | locus YGL227W, strain vid30, active compounds read low 0.99 | locus YGL240W, strain doc1, active compounds read low 1 | locus YGL248W, strain PDE1, active compounds read low 1.01 | locus YGL253W, strain hxk2, active compounds read low 1.01 | locus YGR135W, strain pre9, active compounds read low 1.01 | locus YGR252W, strain gcn5, active compounds read low 1 | locus YHR013C, strain ard1, active compounds read low 0.989 | locus YHR027C, strain rpn1, active compounds read low 1.01 | locus YHR030C, strain SLT2, active compounds read low 0.998 and 1 | locus YHR079C, strain IRE1 (second series), active compounds read low 1.01 | locus YHR079C, strain IRE1, active compounds read low 0.999 | locus YHR094C, strain hxt1, active compounds read low 1.01 | locus YHR129C, strain ARP1, active compounds read low 1 | locus YHR142W, strain chs7, active compounds read low 0.995 | locus YHR200W, strain rpn10, active compounds read low 1.01 | locus YIL066C, strain RNR3, active compounds read low 1.01 | locus YIL073C, strain SPO22, active compounds read low 1.07 | locus YIL125W, strain kgd1, active compounds read low 1.01 | locus YIR030C, strain dcg1, active compounds read low 1.01 | locus YJL092W, strain hpr5, active compounds read low 0.996 | locus YJL095W, strain BCK1 (second series), active compounds read low 1 | locus YJL095W, strain BCK1, active compounds read low 1 and 0.971 | locus YJL115W, strain asf1, active compounds read low 0.995 | locus YJL129C, strain trk1, active compounds read low 0.982 | locus YJL134W, strain LCB3, active compounds read low 1 | locus YJL154C, strain vps35, active compounds read low 0.99 | locus YJL164C, strain tpk1, active compounds read low 1.03 | locus YJL166W, strain qcr8, active compounds read low 0.99 | locus YJL168C, strain set2, active compounds read low 1.01 | locus YJL187C, strain SWE1 (second series), active compounds read low 1.01 | locus YJR043C, strain POL32, active compounds read low 0.982 | locus YJR066W, strain TOR1, active compounds read low 0.952
